Assay outcomes deposited in PubChem by National Center for Advancing Translational Sciences (NCATS).
The list is not random: actives were taken first. Their share in the collection is about 5.3%.
Tau ThT inhib – qHTS for Inhibitors of Tau Fibril Formation, Thioflavin T Binding; Potency, µM (top dose mostly 57.4 µM), for the others: at the top dose activity, negative = inhibition, most hits filed as inhibitors; 270,000 compounds, 2.1% hits; recombinant tau K18 P301L, heparin-induced fibrillization, ThT fluorescence; further: potency means the concentration at half of the fitted maximal effect; nearly all actives have a fitted effect of over 55% in size
Target sequence (P10636 561-689 P618L limits assumed): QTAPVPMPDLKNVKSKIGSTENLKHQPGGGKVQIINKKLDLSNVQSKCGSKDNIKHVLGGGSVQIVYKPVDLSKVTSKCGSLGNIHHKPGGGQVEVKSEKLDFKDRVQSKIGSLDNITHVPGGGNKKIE
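ThT emission at 510 nm, taken 1 hr after adding 30 uM dye, quantifies aggregates formed when 20 uM heparin acts on human tau K18 P301L for 6 hr at 37 C.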
Tau fluor counter – Counterscreen qHTS for Inhibitors of Tau Fibril Formation, Fluorescence Polarization. tau K18 P301L Alexa594 fluorescence, heparin fibrillization. Potency, µM (top dose mostly 57.7 µM), for inactives: top-dose activity change, negative = decrease. 280,000 compounds, 0.93% hits; further: potency means the concentration at half of the fitted maximal effect; nearly all actives have a fitted effect of over 55% in size
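Human tau K18 P301L (15 uM unlabeled, 0.24 uM Alexa 594-labeled) in 100 mM sodium acetate pH 7 with 20 uM heparin, 6 hr at 37 C. ThT 30 uM added, 1 hr ambient; Alexa 594 FP and total fluorescence read at 555/632 nm.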
FBPA coupling cs – qHTS Assay for Inhibitors of Fructose-1,6-bisphosphate Aldolase from Giardia Lamblia: Coupling assay counterscreen; coupling enzyme system counterscreen, AmpLite Red fluorescence; activity change, negative = inhibition, % at 58.2 µM, hits read low; 290,000 compounds, 0.67% hits; in the data active means activity change below about -30%
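Activity here indicates interference with the coupling reaction, not aldolase inhibition. Compounds at 57.5 uM final met coupling enzymes for 10 min at RT; substrate and AmpLite Red detection followed, with a 525/598 nm fluorescence read after 20 min.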
Sfp inh – qHTS Assay for Inhibitors of Bacillus subtilis Sfp phosphopantetheinyl transferase (PPTase). Potency, µM, without a hit: largest response in the series, negative = inhibition, usual class: inhibitors. Biochemical Sfp PPTase activity, qHTS. 310,000 compounds, 3.5% hits. 4'-phosphopantetheinyl transferase ffp (Bacillus subtilis), Q9F4F7;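 further: the enzyme is Sfp with the accession as filed and its product quenches rhodamine fluorescence; potency means the concentration at half of the fitted maximal effect; 0% = enzyme reaction without inhibitor and -100% = no enzyme wells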
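Fluorescence-quenching assay with 15 nM Sfp, 5 uM rhodamine-CoA and 12.5 uM BHQ-2-labelled ybbR peptide in pH 7.6 Hepes/MgCl2 buffer. Enzyme was pre-incubated with compound for 15 min at room temperature. Rate was taken from the 30-min fluorescence change (525/598 nm).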
Tau FP inhib – qHTS for Inhibitors of Tau Fibril Formation, Fluorescence Polarization; K18 P301L tau heparin fibrillization, Alexa594 FP, 6 h; Potency, µM (doses to about 57.7 µM), for inactives: at the top dose activity, negative = inhibition, hits mostly inhibitors; 280,000 compounds, 0.39% hits; AID 1468, 2008; further: potency means the concentration at half of the fitted maximal effect; nearly all actives have a fitted effect of over 55% in size
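Human tau K18 […] P301L fragment, 15 uM unlabeled plus 0.24 uM Alexa 594-labeled tau (final), with compound and 20 uM heparin in 100 mM sodium acetate pH 7; 6 hr at 37 C, then Alexa 594 FP read.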
JMJD2E inh – qHTS Assay for Inhibitors of Human Jumonji Domain Containing 2E (JMJD2E) | JMJD2E catalytic domain, FDH-coupled NADH fluorescence (FDH is formaldehyde dehydrogenase) | Potency, µM (top dose mostly 57.1 µM), for the others: at the highest dose activity change, negative = inhibition, actives largely listed as inhibitors | 230,000 compounds, 1.6% hits | AID 2147, 2009; active means well fitted inhibition curve with a large enough effect, not every such curve was filed as active; inconclusive means small, poorly fitted or top-dose-only effect, or another doubt; inactive means no such curve, though single readings can be large or run the other way;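 further: potency means the concentration at half of the fitted maximal effect; 0% = wells with enzyme and -100% = buffer wells without enzyme; nearly all actives have a fitted effect of over 50% in size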
Target sequence (B2RXH2 1-337 limits assumed): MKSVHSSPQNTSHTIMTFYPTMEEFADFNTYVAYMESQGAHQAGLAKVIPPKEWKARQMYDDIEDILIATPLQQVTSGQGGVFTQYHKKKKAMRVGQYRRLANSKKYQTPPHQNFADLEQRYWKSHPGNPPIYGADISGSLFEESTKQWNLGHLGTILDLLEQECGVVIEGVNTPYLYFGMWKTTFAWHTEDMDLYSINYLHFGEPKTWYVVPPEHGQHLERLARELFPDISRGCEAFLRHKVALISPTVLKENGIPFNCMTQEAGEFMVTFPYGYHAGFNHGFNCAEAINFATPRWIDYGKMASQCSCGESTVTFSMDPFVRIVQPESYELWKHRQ
* marks the source's active call; other numbers are inactive results; ? = inconclusive; . = no result given; [ ] = remark or other dose. Unless noted, the call rests on the fitted dose curve; in most records, active means well fitted curve in the direction sought with a large enough effect; inconclusive means small, poorly fitted or top-dose-only effect, or another doubt; inactive means no such curve, though single readings can be large; an effect the other way counts as inactive or inconclusive. Unless noted, on the % scale 0 is the no-effect control and ±100 the full control effect.

SMILES | Tau ThT inhib | Tau fluor counter | FBPA coupling cs | Sfp inh | Tau FP inhib | JMJD2E inh
COc1ccccc1NS(=O)(=O)c1cc(NC(=O)c2cccs2)ccc1N1CCCC1 | ? | ? | 0 | 20µM* | -4% | ?
CN(C)c1ncc2nc(-c3ccc(F)cc3)c(=O)n(C)c2n1 | . | . | 3 | 22% | . | .
Cc1nc(N)sc1-c1csc(Nc2ncccn2)n1 | 4µM* | -29% | -7 | -27% | 3% | -11%
FC(F)(F)c1cccc(-n2c(Cn3nnc4ccccc43)n[nH]c2=S)c1 | 1% | 3% | 2 | 89µM* | 7% | -7%
Cc1cc(N/N=C/c2ccc(Cl)cc2Cl)nc(NCc2ccccc2)n1 | ? | -29% | -3 | ? | -11% | -7%
COC(=O)c1cc2c(-c3ccccc3)c(C)c3ccccn3c-2c1C(=O)OC | 16µM* | ? | -7 | -13% | 15% | 0%
Cc1ccccc1-c1cncnc1N(C)Cc1ccco1 | ? | -20% | -1 | 50µM* | -10% | ?
Nc1ccc2nc(-c3ccc(-c4nc5ccc(N)cc5[nH]4)cc3)[nH]c2c1 | . | . | -1 | -6% | . | .
O=C(Nc1ccc(Cl)c(Cl)c1)Nc1ccccc1O | ? | 13µM*[quencher] | -8 | ? | -5% | -2%
CCC(CC)c1nn2c(=O)cc(COc3ccc(NC(=O)c4ccc(Cl)cc4)cc3)nc2s1 | ? | -6% | . | . | -15% | .
C=CCN1c2ccccc2[C@]23C[C@@H](C(=O)OC)N(S(=O)(=O)CCCC)C2=NC(C(=O)OC)=C(C(=O)OC)[C@H]13 | -4%[11.5 µM] | -11%[11.6 µM] | 3 | 1% | 5%[11.6 µM] | -1%[11.4 µM]
Cc1ccc(-c2n[nH]c(=O)c3ccccc23)cc1N | -3% | 0% | 3 | -1% | 2% | 4%
CN(C)Cc1ccccc1-c1nc(N(C)C)c2ccccc2n1 | . | . | -2 | 10% | . | .
COc1ccc(C2C3C=CCCC3(C)C(=O)N2Cc2ccccc2)cc1Cl (stereo not given) | . | . | 5 | ? | . | .
Cc1ccc(S(=O)(=O)c2c(N)n(/N=C/c3ccco3)c3nc4ccccc4nc23)cc1 | ? | ? | -7 | -28% | ? | ?
CCC1CCCCN1S(=O)(=O)c1ccc(NC(=O)c2cc(=O)c3c(C)cc(C)cc3o2)cc1 (stereo not given) | 0% | ? | . | . | -14% | .
O=C(O)C(Cc1ccccc1)N1C(=O)/C(=C/c2ccccc2)SC1=S (stereo not given) | ? | 0% | 7 | -2% | 0% | -3%
O=C1C(NS(=O)(=O)c2cccs2)=C(N2CCN(c3cccc(C(F)(F)F)c3)CC2)C(=O)c2ccccc21 | 4.5µM* | 7.1µM*[quencher] | -28 | -9% | -2% | -7%
O=C(N/N=C/C(Cl)=C/c1ccc([N+](=O)[O-])cc1)C(=O)Nc1cccc(C(=O)O)c1 | 3.5µM* | ? | -1 | -29% | -7% | -6%
COc1ccc(-c2onc(C)c2C)cc1S(=O)(=O)N1CCN(c2ccc(Cl)cc2)CC1 | -11% | -22% | . | . | -3% | .
CCOC(=O)C1=C(Cc2ccc(Cl)cc2)C(=O)c2ccccc2C1=O | 14µM* | ? | -37* | 3.5µM* | ? | ?
CCOC(=O)CC(NC(=O)c1cc2c(=O)n3cccc(C)c3nc2s1)c1ccc(OCC)c(OC)c1 (stereo not given) | 7% | 14% | . | . | -16% | .
O=C1C=C(Nc2ccccc2)C(=O)c2ccccc21 | ? | -22% | -19 | -16% | 4% | 2%
COC(=O)c1ccc(N2CCCCC2)c(N)c1 | -12% | -11% | 0 | 9% | 0% | ?
O=S(=O)(Cc1ccco1)Cc1nc(-c2ccc(Cl)cc2)cs1 | -6% | -17% | 1 | 25µM* | -4% | -12%
SMILES | Tau ThT inhib | Tau fluor counter | FBPA coupling cs | Sfp inh | Tau FP inhib | JMJD2E inh
Cc1nn(S(=O)(=O)c2ccc(C(C)(C)C)cc2)c(C)c1S(=O)(=O)N1CCCCCC1 | -3% | 2% | . | . | -4% | .
CC(C)c1ccc(S(=O)(=O)/N=C2/C=C(Sc3ncn[nH]3)C(=O)c3ccccc32)cc1 | 6% | -2% | -92* | 2µM* | -1% | 1%
CCc1cccc(NC(=O)CSc2ncc3c(n2)-c2ccccc2N(CC)S3(=O)=O)c1 | -13% | ? | . | . | ? | .
Cc1nc(Nc2ccccc2)c2nc(-c3ccccc3)n(CCCN3CCCCC3C)c2n1 (stereo not given) | -8% | -20% | 1 | 13% | -2% | -9%
O=C(CSc1ncnc2nc[nH]c12)c1ccc([N+](=O)[O-])cc1 | ? | -16% | -3 | 45µM* | -6% | -22%
COc1ccc(-c2ccc(C3C4C=CCCC4(C)C(=O)N3Cc3ccccc3)c(F)c2)cc1 (stereo not given) | . | . | 2 | ? | . | .
O=C(Nc1ccc2c(c1)OCCO2)c1ccccc1F | -8% | 6% | 1 | -11% | -2% | 8%
CN(Cc1nccs1)C(=O)CC1C(=O)NCCN1Cc1ccc(-c2ccccc2)cc1 (stereo not given) | ? | -12% | -17 | 45µM* | -10% | ?
C=CC[n+]1c(-c2ccc(Cl)cc2Cl)csc1Nc1ccc(NC(C)=O)cc1 | ? | 25µM*[quencher] | 0 | -3% | ? | 10%
COc1ccccc1C(=O)NC(=S)Nc1cccnc1Cl | . | . | -3 | 45µM* | . | .
COc1ccc(C(=O)NCCNc2ccccc2[N+](=O)[O-])cc1 | 8.9µM* | -13% | 1 | 9% | -5% | 0%
O=C(Cn1c(SCCOc2ccccc2)nc2ccccc21)N1CCOCC1 | 4% | -12% | . | . | -12% | .
O=S(=O)(c1ccccc1)c1nc(-c2cccs2)oc1NCC1CCCO1 (stereo not given) | -11% | -8% | 3 | 56µM* | 1% | ?
Cc1ccc(C)c(Cn2c(-c3cccs3)nc3ccccc32)c1 | ? | -18% | . | . | -10% | .
COc1cc(C2C(C#N)=C(N)Oc3cc(O)ccc32)cc2c1OCO2 (stereo not given) | -10% | -17% | 9 | 79µM* | 4% | -20%
Cc1ccsc1/C=C/C1=Cc2c(sc(NC(=O)CSc3n[nH]c(N)n3)c2C#N)C(C)(C)C1 | 16µM* | ? | -4 | 40µM* | -13% | 2%
COC(=O)C1=C(O)/C(=C\c2cc(C)n(-c3ccccc3C)c2C)N=C1C | ? | -21% | -42* | 45µM* | 3% | ?
CC(=O)n1c(=O)c2ccccc2c(=O)n1-c1ccccc1 | . | . | 0 | 25% | . | .
Nc1cccc(Oc2c(F)c(F)c(Oc3cccc(N)c3)c(F)c2F)c1 | ? | 6.3µM*[quencher] | -1 | 14% | ? | -9%
N#C[C@@H]1[C@@H]2C(=O)N(c3ccc4c(c3)OCCO4)C(=O)[C@@H]2C2c3ccccc3C=CN21 (stereo not given in full) | ? | -18% | -34* | -5% | 3% | -18%
Cc1cc(C)c2c(=O)n(CC(=O)N3CCC(Cc4ccccc4)CC3)sc2n1 | 13µM* | -22% | 4 | 7.9µM* | 11µM* | ?
